# From PubChem BioAssay (NCI)
# About 83,000 compounds went through this panel and 20% of them were active in at least one assay; those are over-represented in the sample as a whole.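 In brief: 96-well plates, 48 h treatment, single concentration, percent growth endpoint.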 Activity calls are given as the source filed them. How the source made its calls: active means growth percent below 10; inactive means the rest.
# Test system: OVCAR-3 ovarian
# Experiment: NCI-60 one-dose screen, 48 h (100 = growth as untreated, 0 = no growth, -100 = all killed)
# Conditions: 10 µM unless noted
row,Structure (SMILES),growth
1,O=C(/C=C/Nc1ccc(S(=O)(=O)Nc2ncccn2)cc1)c1ccc(N=Cc2c(O)[nH]c3ccccc23)cc1,137% (inactive)
2,CCCCCN1C(=O)/C(=c2\sc3n(c2=O)C2C(NN=3)N(CC)C(=O)N2CC)c2cccc(C)c21 (stereo not given),32.9% (inactive)
3,C#C[C@]1(O)CC[C@H]2[C@@H]3CC=C4c5sc(Nc6ncccc6C)nc5CC[C@]4(C)[C@H]3CC[C@@]21C,32.1% (inactive)
4,O=C1CSC(c2cn(-c3ccccc3)nc2-c2ccc(Cl)cc2)N1c1ccccc1 (stereo not given),124% (inactive)
5,CC(=O)Nc1ccccc1-c1nc2ccccc2s1,112% (inactive)
6,O=C(/C=C/c1cccc(Br)c1)c1cccc(OCCCCOc2cccc(C(=O)/C=C/c3cccc(Br)c3)c2)c1,105% (inactive)
7,C/C(=C(\c1ccc(O)cc1)c1ccc(OCCN2CCCCCC2)cc1)c1ccc(Cl)cc1,-73.3% (active)
8,Clc1ccc(CSc2nnc(-c3ccc(Cl)cc3)n2-c2ccccc2)cc1,101% (inactive)
9,O=C(CCCCCCNC(=O)C(O)(O)C(F)(F)F)Nc1nc2ccccc2s1,-38.8% (active)
10,CC(C)NC(=O)c1cc(-c2ccc(NC(=O)Nc3ccc(F)c(C(F)(F)F)c3)cc2)nc2cccnc12,109% (inactive)
11,COc1ccc(-c2cnc(NC(=O)CCCCCCNC(=O)C(O)(O)C(F)(F)F)s2)cc1,-50.6% (active)
12,C/C=C/CC(C)C(O)[C@H](NC(=O)[C@@H]1CCCN1C(=O)[C@](C)(CC)NC(=O)CCCCCCCCC)C(=O)N[C@@](C)(CC)C(=O)N[C@@H](CCC(N)=O)C(=O)N[C@H](CCC(N)=O)C(=O)NC(C)(C)C(=O)NC(C)(C)C(=O)N[C@@H](CCC(N)=O)C(=O)N[C@H](CC(C)C)C(=O)N[C@H](CO)CC(C)C (stereo not given in full),7.49% (active)
13,CC1CC(=O)C2=C(C1)Nc1ccc(Br)cc1CC2c1c[nH]c2ccc(Br)cc12 (stereo not given),42.1% (inactive)
14,CC(C)(C)Nc1nc2c(OCCc3ccccc3)cccn2c1-c1cccc(Oc2ccccc2)c1,24% (inactive)
15,CCCC/C(=C\c1ccc(O)c(O)c1)C(=O)NC(Cc1ccccc1)C(=O)C(=O)NCCc1ccc(OC)cc1 (stereo not given),93.7% (inactive)
16,COC(=O)c1cccc(NC2=C(Cl)C(=O)c3nc(C)ccc3C2=O)c1,4.2% (active)
17,NC1CC2(CCN(c3cnc(C(=O)Nc4cc(F)cc5cccnc45)cn3)CC2)C1,85.2% (inactive)
18,COC(=O)c1ccc(NC2=C(Cl)C(=O)c3nc(C)ccc3C2=O)cc1,63.6% (inactive)
19,CC(Nc1c(C#N)cnc2ccc(-c3cncc(-c4n[nH]c(=O)o4)c3)cc12)c1ccccc1 (stereo not given),3.98% (active)
20,CC(=O)OC[C@]12CC[C@@H](C(=O)/C=C/c3cccnc3)[C@@H]1[C@H]1CC[C@@H]3[C@@]4(C)CC[C@H](OC(C)=O)C(C)(C)[C@@H]4CC[C@@]3(C)[C@]1(C)CC2,8.9% (active)

row,Structure (SMILES),growth
1,CC(O)c1cccc(/C(N)=N/C(N)=N/c2nc3ccccc3s2)c1 (stereo not given),102% (inactive)
2,CC(C)=CCC[C@](C)(O)[C@H]1CC[C@]2(C)[C@@H]1CC[C@@H]1[C@@]3(C)CC[C@H](N)C(C)(C)[C@@H]3CC[C@]12C,107% (inactive)
3,Cc1ccc2c(n1)C(=O)C(Cl)=C(Nc1cccc(C)c1C)C2=O,-97.8% (active)
4,C[C@]12CC[C@H]3[C@@H](CC=C4C[C@@H](O)CC[C@@]43C)[C@@H]1CC[C@@H]2[C@](C)(O)CCc1cccnc1,65.7% (inactive)
5,CN1CCN(c2ccc(Nc3nc(NCCCNS(=O)(=O)c4ccc(C(F)(F)F)cc4)c4sccc4n3)cc2)CC1,-74.1% (active)
6,Cc1ccc2c(n1)C(=O)C(Cl)=C(Nc1cccc(C(F)(F)F)c1)C2=O,-86.3% (active)
7,O=C(CN1CCN(c2cc(=O)[nH]c3ccc(F)cc23)CC1)N(c1ccccc1)c1ccccc1,109% (inactive)
8,Cc1[nH]c(C(=O)Nc2ccc(C(N)=O)cc2N2CCOC(C)C2)c(Cl)c1Cl (stereo not given),109% (inactive)
9,CC1(C)CC[C@]2(C(=O)O)CC[C@]3(C)C(=CC[C@@H]4[C@@]5(C)CC[C@H](NOCCCN)C(C)(C)[C@@H]5CC[C@]43C)[C@@H]2C1,95.6% (inactive)
10,Cc1ccc2c(n1)C(=O)C(Cl)=C(Nc1ccc(C#N)cc1)C2=O,4.24% (active)
11,CC(=O)Nc1nc(C)c(-c2csc(Nc3ccccc3)n2)s1,37.1% (inactive)
12,O=C(/C=C/c1cccc(F)c1)c1cccc(OCCCCOc2cccc(C(=O)/C=C/c3cccc(F)c3)c2)c1,105% (inactive)
13,O=S(=O)(NCCCNc1nccc(-c2[nH]c(-c3ccccc3)nc2-c2ccc(F)c(O)c2)n1)c1ccc(C(F)(F)F)cc1,33.6% (inactive)
14,O=C(CCCCCCNC(=O)C(O)(O)C(F)(F)F)Nc1ncc(-c2ccccc2)s1,-43% (active)
15,CN(C)c1ccc(/C=N/Nc2nc(N/N=C/c3ccc(N(C)C)cc3)nc(N3CCCCC3)n2)cc1,65.6% (inactive)
16,NC1[C@H]2CN(c3cnc(C(=O)Nc4cc(F)cc5cccnc45)cn3)C[C@@H]12 (stereo not given in full),2.08% (active)
17,Clc1cccc(/C=N/Nc2nc(N/N=C/c3cccc(Cl)c3)nc(N3CCCCC3)n2)c1,91.4% (inactive)
18,CC(Nc1ncnc2ccc(-c3cnc4cnccn34)cc12)c1ccccc1 (stereo not given),67.5% (inactive)
19,CN1CCN(c2ccc(Nc3nc(NCCNC(=O)c4ccccc4)c4sccc4n3)cc2)CC1,76.9% (inactive)
20,O=C(CSc1nc2ccccc2c(=O)n1-c1ccccc1)N/N=C/c1ccc(Oc2ccc(Cl)cc2)cc1,111% (inactive)
